# In PubChem BioAssay (NCI):
# This is part of a sample that, as a whole, favours compounds with a hit. Of some 83,000 tested, about 20% had one in any assay.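 In brief: 96-well plates, 48 h treatment, single concentration, percent growth endpoint.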 A number with no mark means an inactive call. Calls of active or inactive are those of the source.
# System: A498 renal
# Assay: NCI-60 one-dose screen, 48 h (100 = growth as untreated, 0 = no growth, -100 = all killed)
# Details: 10 µM unless noted
# Experimental: Growth inhibition of the A498 human tumor cell line is measured as a screen for anti-cancer activity. Cells are grown in 96 well plates and exposed to the test compound for 48 hours. Compounds are tested at a single concentration, which is 10^-5 M for most compounds. The reported endpoint is percent growth (GI% or GIPRCNT), where numbers from 0 - 100% represent growth inhibition, and numbers from -100% - 0 represent cell death. For example, a value of 40 represents 60% growth inhibition. A value of 0 means no net growth occurred over the course of the experiment. A value of -40 indicates 40% of cells at the beginning of the experiment died by the end of the experiment. A value of -100 means all cells are dead at the end of the experiment.
# NCI-60 Human Tumor Cell Lines Screen was performed using the standard one-dose NCI protocol, which is described in more detail at https://dtp.cancer.gov/discovery_development/nci-60/default.htm.
# Compounds with GIPRCNT values below 10 were considered active. Activity score was based on GIPRCNT using the following formula: […]
# Score is 0 for GIPRCNT values of 100 or above, 50 for GIPRCNT values of 0, and 100 for GIPRCNT values of -100.
row,SMILES,growth
1,CC(=O)OCC1OC(n2cnc3c(=S)nc(N)[nH]c32)C(OC(C)=O)C1OC(C)=O (stereo not given),105%
2,CCCc1cccc(CCC)c1NC(=O)Nc1cc(Cl)cc(Cl)c1,95.9%
3,CCCCOC(=O)c1ccccc1O,129%
4,CC1(C)OC(=O)CC1=O,88.9%
5,COC1CC(OC(=O)c2ccc([N+](=O)[O-])cc2)C(COC(=O)c2ccc([N+](=O)[O-])cc2)O1 (stereo not given),83.5%
6,C=CCN1CCCC1=O,91%
7,C(=C\c1ccncc1)/c1ccncc1,120%
8,COC(=O)c1ccccc1C(=O)c1c(C)cc(C)cc1C,88.9%
9,CCc1ccccc1C(=O)N(CC)CC,86.1%
10,C=CCOc1ccc(Cl)cc1Cl,107%
11,CN(C)c1ncnc2c1cnn2C,112%
12,Nc1ccc2ccccc2c1-c1c(N)ccc2ccccc12,14.6%
13,c1ccc(Nc2ccccn2)nc1,112%
14,O=C(CCl)Oc1ccc([N+](=O)[O-])cc1,133%
15,COc1cc(OC)c(NC(=O)C(Sc2nc(C)cc(C)c2C#N)c2ccccc2)cc1Cl (stereo not given),111%
16,COC1OC(C(COC(C)=O)OC(C)=O)C(OC(C)=O)C(OC(C)=O)C1OC(C)=O (stereo not given),125%
17,CCOC(C=O)OCC,93.3%
18,Nc1c(O)c(S(=O)(=O)O)c(O)c2c1C(=O)c1ccccc1C2=O,5.41% (active)
19,CN(C(=S)S(=O)(=O)C12CC3CC(CC(C3)C1)C2)c1ccccc1,98.6%
20,Cc1ccc(/C=N/NC(N)=S)s1,95.2%

row,SMILES,growth
1,O=S(Cc1ccccc1)/C(=C/NC(=S)Nc1ccccc1)c1ccccc1 (stereo not given),120%
2,C1CCc2onc(-c3noc4c3CCCCC4)c2CC1,146%
3,Cc1ccccc1CC(N)C(=O)O (stereo not given),109%
4,CC(=O)N(C(C)=O)c1ccc(C)cc1,119%
5,ON1CCCC1,97.5%
6,CC1CN(CCO)CC(C)O1 (stereo not given),114%
7,CCCCN(C(=O)CC)c1ccccc1,83.3%
8,O=C(O)CSCC(=O)Nc1cc(C(F)(F)F)ccc1Cl,139%
9,Cc1ccc([N+](=O)[O-])c(C)n1,79.8%
10,Cc1ccc(C)c(CN(C)C)c1O,94.2%
11,Cc1ccc(OC(=O)c2ccccc2)cc1,95.6%
12,COC1OC(C(O)C(O)CO)C(O)C(O)C1O (stereo not given),107%
13,COC1OC(COC(C)=O)C(OC(C)=O)C(OC(C)=O)C1OC(C)=O (stereo not given),88.8%
14,CN1CCCN(C(c2ccccc2)c2ccc(Cl)cc2)CC1 (stereo not given),56.1%
15,COc1cc2c(c(OC)c1OC)-c1ccc(SC)c(=O)cc1[C@@H](NC1OC(CO)C(O)C(O)C1O)CC2 (stereo not given in full),-14.3% (active)
16,COc1cccc(N=CNc2cccc(OC)c2)c1,93.2%
17,CCOC(=O)c1ccc(C(C)(C)C)cc1,114%
18,O=S(=O)(O)c1ccc(O)c(C2CCCCC2)c1,66.3%
19,Cn1/c(=N\N=C\c2ccccc2OCCO)sc2ccccc21,103%
20,CC(C)C(=O)OCCOc1ccc(C(C)(C)C)cc1,94.2%
